Reference: PubChem BioAssay (NCATS)
Values without a mark were called inactive. Inconclusive results are not listed. Activity calls are given as the source filed them. Unless noted, calls come from the whole dose curve; as a rule, active = well fitted curve in either direction with a large enough effect (not every such curve was filed as active); inconclusive = small, poorly fitted or top-dose-only effect, or another doubt; inactive = flat fitted curve, though single readings scatter.

What was measured:
[1] = molecular target: Lysosomal acid glucosylceramidase (Homo sapiens) (UniProt P04062); experiment: Glucocerebrosidase-p2 (AID 348; in the data active = potency below about 10 µM; note: potency is the fitted concentration of half-maximal effect); details: purified GBA, blue fluorogenic substrate, 40 min
Outline: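 Compounds titrated from 0.6 nM upwards against 0.2 nM enzyme in pH 5.9 citric acid/KH2PO4, taurocholate, tween-20; blue fluorogenic substrate 80 uM, 40 min room temperature, stopped and read Ex 365/Em 440 for AC50.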

[2] = AP1 Signaling Pathway (AID 357); details: ME-180 AP-1-bla reporter, EGF-induced, beta-lactamase ratio, 5 h; at 7.69 µM (top of the series) unless noted; note: % is set by controls: 0 for no effect and ±100 for the full control effect
Outline: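 ME-180 cells with beta-lactamase reporter under AP-1 response element, stimulated with EC50 EGF; compounds tested in titration series, 5 h at 37 °C. CCF4 substrate added 2.5 h at room temperature; 460/530 nm emission ratio gave %activity and AC50.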

[3] = molecular target: Cytochrome P450 1A2 (Homo sapiens) (UniProt P05177); experiment: p450-cyp1a2 (AID 410; calls by dose curve; note: potency is the fitted concentration of half-maximal effect;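 for activity change, negative = inhibition: -100% = full effect of reference inhibitor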); details: recombinant CYP1A2, luciferin-ME demethylation, luminescence; series mostly up to 11.4 µM
Outline: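 20nM CYP1A2 with 100uM Luciferin-ME (at Km) in 100mM KPO4; compound preincubated 10 min, NADPH regeneration added, 60 min at room temperature. Luciferin quantified by luminescence after detection reagent; normalized to 57 uM furafylline.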

[4] = NFAT Signaling Pathway (AID 444); details: Jurkat NFAT-bla M1, carbachol, beta-lactamase ratio, 5 h; at 7.69 µM (top of the series) unless noted;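 note: carbachol stimulus at about its EC50 of 1 µM final; % is set by controls: 0 for no effect and ±100 for the full control effect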
Outline: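 Read-out: CCF4 FRET ratio (460 nm/530 nm) after 1 h RT dye loading, used for %activity and AC50 from titration series. Cells: Jurkat NFAT-β-lactamase/M1 line, treated with compound plus 1 uM carbachol for 5 h, 37 °C.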

[5] = Stat Signaling Pathway (AID 446); details: ME-180 SIE beta-lactamase reporter, IL-6 stimulated, 5 h; at 7.69 µM (top of the series) unless noted;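 note: ME-180 cervical cancer cells given 40 pM IL-6 alongside compound; SIE-controlled beta-lactamase reporter measured as 460/530 nm FRET emission ratio; % is set by controls: 0 for no effect and ±100 for the full control effect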
Outline: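 Screening format detects activators and inhibitors alike: ME-180 SIE-bla cells stimulated at 40 pM IL-6 for 5 hrs with compound, then dual-emission beta-lactamase read at 405 nm excitation.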

[6] = molecular target: Glucocorticoid receptor (Homo sapiens) (UniProt P04150); experiment: GR-GFP Redistribution (AID 450;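 active = compounds whose dose series gives a full or clear partial fitted curve of increased nuclear translocation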; note: potency is the fitted concentration of half-maximal effect); details: U2OS GR-GFP nuclear translocation, laser cytometry, 2 h
[7] = molecular target: Glucocorticoid receptor (Homo sapiens) (UniProt P04150); experiment: GR-EFC Redistribution (AID 451; calls by dose curve; note: potency is the fitted concentration of half-maximal effect); details: CHO-K1 GR-EFC translocation, beta-gal luminescence, 2 h
Outline: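 Translocation of GR-ED fusion to nuclear EA restores b-gal, read by luminescence after 1 h room-temperature detection. Engineered CHO-K1 biosensor cells, 1,000/well, exposed 2 h at 37 C to titrations up to 46 uM final.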

[8] = molecular target: Mitogen-activated protein kinase 10 (Mus musculus) (UniProt Q61831); experiment: JNK3 AlphaScreen Assay (AID 530); details: JNK3 lysate, c-Jun phosphorylation; series mostly up to 11.4 µM;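 note: kinase came from lysate of stimulated human HepG2 cells; signal reports phosphorylation of biotinylated GST-cJun 1-79 at Ser73 with 10 µM ATP; % is set by controls: 0 for no effect and ±100 for the full control effect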
Outline: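 Compound titrations were preincubated 15 minutes at room temperature with substrate, antibody and pre-activated JNK3-containing HepG2 lysate. Reactions were started with 10 uM ATP and stopped with EDTA-containing bead buffer for AlphaScreen detection.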

[9] = molecular target: 3',5'-cyclic-AMP phosphodiesterase 4B (Homo sapiens) (UniProt Q07343); experiment: qHTS Assay for Inhibitors of PDE-IV (AID 607; active = well fitted activation curve with a large enough effect in the main read-out, with a control signal flat, not every such curve was filed as active; note: % of control where 0% means no effect); details: HEK293 ACTOne CNG channel cells, membrane potential fluorescence; series mostly up to 22.9 µM
Outline: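 The readout is membrane depolarisation from a cAMP-sensing CNG channel, detected with a potential dye at ex 535/em 590. Cells were HEK293-derived (endogenous PDE-IV) at 1000 cells/well, titrated up to 22.9 uM final.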

[10] = molecular target: Cytochrome P450 2D6 (Homo sapiens) (UniProt P10635); experiment: qHTS Assay for Inhibitors and Substrates of Cytochrome P450 2D6 (AID 891; active = well fitted curve in the direction sought with a large enough effect; an effect the other way counts as inactive or inconclusive; note: nearly all actives have a fitted effect of over 60% in size; note: potency is the fitted concentration of half-maximal effect); details: recombinant CYP2D6, luciferin-ME EGE luminescence; series mostly up to 11.4 µM
Outline: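 Human CYP2D6 (5 nM) with 30 uM Luciferin-ME EGE (at Km) in 100 mM KPO4, compound preincubated 10 min, then NADPH regeneration system for 60 min at room temperature. Luciferin read by luminescence; normalized to 1.43 uM quinidine.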

[11] = molecular target: Cytochrome P450 3A4 (Homo sapiens) (UniProt P08684); experiment: qHTS Assay for Activators of Cytochrome P450 3A4 (AID 885; active = well fitted curve in the direction sought with a large enough effect; an effect the other way counts as inactive or inconclusive; note: nearly all actives have a fitted effect of over 65% in size); details: recombinant CYP3A4, Luciferin-PPXE luminescence, 60 min; series mostly up to 11.4 µM
Outline: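 Steps: enzyme/substrate mix dispensed; compound added, 10 min RT; NADPH regeneration solution added, 60 min RT; luciferin detection buffer stops reaction; 20 min later luminescence measured.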

[12] = molecular target: Cytochrome P450 2C19 (Homo sapiens) (UniProt P33261); experiment: qHTS Assay for Inhibitors and Substrates of Cytochrome P450 2C19 (AID 899; active = well fitted curve in the direction sought with a large enough effect; an effect the other way counts as inactive or inconclusive; note: potency is the fitted concentration of half-maximal effect; nearly all actives have a fitted effect of over 60% in size); details: recombinant CYP2C19, luciferin-H EGE luminescence; series mostly up to 11.4 µM
Outline: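 Luminescence readout of luciferin formed from 10uM Luciferin-H EGE (KM level) by 5 nM CYP2C19 in 50mM KPO4. 60 min NADPH-driven reaction at 37C after 10 min compound preincubation; data scaled to 57uM ketoconazole inhibition.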

[13] = qHTS Assay for Identification of Small Molecule Agonists for Hypoxia Response Element Signaling Pathway (AID 914; active = well fitted activation curve with a large enough effect in the signal ratio, with a control signal flat, not every such curve was filed as active; the % refers to the signal ratio; note: % of control where 0% means no effect); details: ME-180 (cervical carcinoma) HRE-bla reporter, beta-lactamase ratio, CoCl2, 17 h; activation: active compounds read high
Outline: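 Reporter activity (beta-lactamase, CCF4 460nm/530nm ratio) in HRE-bla ME-180 cells is recorded after 17 h compound exposure with EC50 CoCl2 at 37 degrees Celsius. AC50 values come from titration data.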

Sequence of Cytochrome P450 2D6 (Homo sapiens) (P10635 whole entry, looked up): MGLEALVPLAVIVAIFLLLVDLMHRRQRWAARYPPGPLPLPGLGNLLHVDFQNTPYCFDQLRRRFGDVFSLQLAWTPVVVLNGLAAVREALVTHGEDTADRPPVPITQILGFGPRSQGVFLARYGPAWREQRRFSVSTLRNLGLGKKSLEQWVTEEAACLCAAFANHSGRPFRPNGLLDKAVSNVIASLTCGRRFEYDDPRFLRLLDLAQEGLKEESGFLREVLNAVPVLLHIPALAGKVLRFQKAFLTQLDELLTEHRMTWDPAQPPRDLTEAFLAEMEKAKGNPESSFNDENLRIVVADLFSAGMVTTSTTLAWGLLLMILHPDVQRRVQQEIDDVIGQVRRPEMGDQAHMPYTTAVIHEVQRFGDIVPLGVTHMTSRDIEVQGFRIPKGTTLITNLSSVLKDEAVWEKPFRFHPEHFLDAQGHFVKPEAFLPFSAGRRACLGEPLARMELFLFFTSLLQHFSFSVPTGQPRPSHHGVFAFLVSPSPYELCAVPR
Sequence of Cytochrome P450 1A2 (Homo sapiens) (P05177 whole entry, looked up): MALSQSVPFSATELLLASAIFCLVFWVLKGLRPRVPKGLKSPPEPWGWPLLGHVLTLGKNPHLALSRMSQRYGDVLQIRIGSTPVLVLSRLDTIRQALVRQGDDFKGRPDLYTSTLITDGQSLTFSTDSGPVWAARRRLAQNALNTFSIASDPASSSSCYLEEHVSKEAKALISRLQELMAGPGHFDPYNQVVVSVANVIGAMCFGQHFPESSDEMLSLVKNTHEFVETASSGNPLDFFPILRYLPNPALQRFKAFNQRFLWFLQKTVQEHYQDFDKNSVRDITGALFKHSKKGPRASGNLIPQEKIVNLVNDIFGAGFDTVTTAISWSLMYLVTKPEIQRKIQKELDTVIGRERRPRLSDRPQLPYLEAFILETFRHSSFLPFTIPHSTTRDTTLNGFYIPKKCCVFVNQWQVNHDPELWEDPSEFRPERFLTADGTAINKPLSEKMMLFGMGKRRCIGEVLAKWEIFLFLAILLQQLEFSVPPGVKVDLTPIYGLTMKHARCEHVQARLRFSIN
Sequence of 3',5'-cyclic-AMP phosphodiesterase 4B (Homo sapiens) (Q07343 whole entry, looked up): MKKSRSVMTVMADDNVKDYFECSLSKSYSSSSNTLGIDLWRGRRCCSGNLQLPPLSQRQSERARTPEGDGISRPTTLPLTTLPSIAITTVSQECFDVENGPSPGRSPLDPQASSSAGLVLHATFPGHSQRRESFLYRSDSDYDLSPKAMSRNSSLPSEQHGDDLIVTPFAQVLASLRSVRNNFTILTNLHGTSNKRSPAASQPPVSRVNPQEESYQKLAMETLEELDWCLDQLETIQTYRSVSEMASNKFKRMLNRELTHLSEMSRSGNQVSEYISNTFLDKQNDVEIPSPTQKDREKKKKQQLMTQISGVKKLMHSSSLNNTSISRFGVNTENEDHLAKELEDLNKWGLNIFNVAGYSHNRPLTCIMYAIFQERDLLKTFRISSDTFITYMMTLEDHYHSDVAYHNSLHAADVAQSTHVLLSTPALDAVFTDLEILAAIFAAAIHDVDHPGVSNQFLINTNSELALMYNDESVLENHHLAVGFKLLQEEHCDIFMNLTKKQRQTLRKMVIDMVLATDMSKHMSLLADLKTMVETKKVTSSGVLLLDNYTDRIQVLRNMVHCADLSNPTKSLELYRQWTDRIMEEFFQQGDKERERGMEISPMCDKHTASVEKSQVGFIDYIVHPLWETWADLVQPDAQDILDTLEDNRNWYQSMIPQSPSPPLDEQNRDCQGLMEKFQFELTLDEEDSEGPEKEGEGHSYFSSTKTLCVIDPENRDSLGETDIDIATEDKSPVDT
Sequence of Lysosomal acid glucosylceramidase (Homo sapiens) (P04062 whole entry, looked up): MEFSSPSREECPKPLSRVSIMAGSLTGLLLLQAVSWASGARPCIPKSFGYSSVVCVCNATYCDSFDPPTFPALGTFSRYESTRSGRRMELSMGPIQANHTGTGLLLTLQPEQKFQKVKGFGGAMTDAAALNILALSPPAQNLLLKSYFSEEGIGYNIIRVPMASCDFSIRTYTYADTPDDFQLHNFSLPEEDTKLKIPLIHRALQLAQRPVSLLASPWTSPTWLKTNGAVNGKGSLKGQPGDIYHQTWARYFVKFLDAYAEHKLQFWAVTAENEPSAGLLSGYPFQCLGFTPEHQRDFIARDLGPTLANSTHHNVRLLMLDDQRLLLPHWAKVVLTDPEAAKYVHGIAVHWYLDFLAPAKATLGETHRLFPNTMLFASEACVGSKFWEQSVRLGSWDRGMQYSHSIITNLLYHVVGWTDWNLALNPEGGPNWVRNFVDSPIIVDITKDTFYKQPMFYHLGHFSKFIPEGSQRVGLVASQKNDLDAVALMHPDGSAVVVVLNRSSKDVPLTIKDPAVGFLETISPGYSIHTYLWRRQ
Sequence of Glucocorticoid receptor (Homo sapiens) (P04150 whole entry, looked up, the tested form may be a part): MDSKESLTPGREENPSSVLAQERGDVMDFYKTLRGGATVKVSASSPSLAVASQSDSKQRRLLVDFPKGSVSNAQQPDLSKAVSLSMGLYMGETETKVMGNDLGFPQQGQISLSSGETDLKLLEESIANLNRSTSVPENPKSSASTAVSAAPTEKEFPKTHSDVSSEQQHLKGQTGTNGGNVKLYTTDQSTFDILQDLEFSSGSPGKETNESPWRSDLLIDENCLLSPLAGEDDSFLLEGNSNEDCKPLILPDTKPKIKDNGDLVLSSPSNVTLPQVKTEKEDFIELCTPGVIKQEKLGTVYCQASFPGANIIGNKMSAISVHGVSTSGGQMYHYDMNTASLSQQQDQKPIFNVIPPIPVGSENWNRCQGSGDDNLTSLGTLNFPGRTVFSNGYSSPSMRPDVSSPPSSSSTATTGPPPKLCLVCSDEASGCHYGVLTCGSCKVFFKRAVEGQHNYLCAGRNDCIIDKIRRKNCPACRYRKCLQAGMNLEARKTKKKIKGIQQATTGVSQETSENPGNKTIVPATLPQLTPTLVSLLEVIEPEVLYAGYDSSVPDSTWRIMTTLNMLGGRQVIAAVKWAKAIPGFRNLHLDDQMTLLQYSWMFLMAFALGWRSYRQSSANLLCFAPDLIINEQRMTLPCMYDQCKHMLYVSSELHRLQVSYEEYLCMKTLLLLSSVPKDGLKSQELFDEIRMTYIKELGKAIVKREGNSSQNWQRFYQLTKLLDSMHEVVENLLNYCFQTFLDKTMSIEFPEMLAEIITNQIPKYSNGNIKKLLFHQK
Sequence of Cytochrome P450 3A4 (Homo sapiens) (P08684 whole entry, looked up): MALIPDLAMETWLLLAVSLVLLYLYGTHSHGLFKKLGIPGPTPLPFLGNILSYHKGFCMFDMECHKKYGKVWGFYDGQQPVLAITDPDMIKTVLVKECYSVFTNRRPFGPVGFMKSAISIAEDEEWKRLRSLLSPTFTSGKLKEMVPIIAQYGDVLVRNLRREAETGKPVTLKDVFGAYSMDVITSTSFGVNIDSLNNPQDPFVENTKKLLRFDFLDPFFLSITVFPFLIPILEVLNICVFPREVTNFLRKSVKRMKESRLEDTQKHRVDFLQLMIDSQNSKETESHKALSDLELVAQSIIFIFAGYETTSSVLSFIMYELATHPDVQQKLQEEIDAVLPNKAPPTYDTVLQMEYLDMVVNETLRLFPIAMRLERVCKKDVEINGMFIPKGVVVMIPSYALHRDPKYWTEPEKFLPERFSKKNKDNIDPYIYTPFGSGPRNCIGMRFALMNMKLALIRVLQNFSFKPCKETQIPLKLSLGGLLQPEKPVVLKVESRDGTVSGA
Sequence of Cytochrome P450 2C19 (Homo sapiens) (P33261 whole entry, looked up): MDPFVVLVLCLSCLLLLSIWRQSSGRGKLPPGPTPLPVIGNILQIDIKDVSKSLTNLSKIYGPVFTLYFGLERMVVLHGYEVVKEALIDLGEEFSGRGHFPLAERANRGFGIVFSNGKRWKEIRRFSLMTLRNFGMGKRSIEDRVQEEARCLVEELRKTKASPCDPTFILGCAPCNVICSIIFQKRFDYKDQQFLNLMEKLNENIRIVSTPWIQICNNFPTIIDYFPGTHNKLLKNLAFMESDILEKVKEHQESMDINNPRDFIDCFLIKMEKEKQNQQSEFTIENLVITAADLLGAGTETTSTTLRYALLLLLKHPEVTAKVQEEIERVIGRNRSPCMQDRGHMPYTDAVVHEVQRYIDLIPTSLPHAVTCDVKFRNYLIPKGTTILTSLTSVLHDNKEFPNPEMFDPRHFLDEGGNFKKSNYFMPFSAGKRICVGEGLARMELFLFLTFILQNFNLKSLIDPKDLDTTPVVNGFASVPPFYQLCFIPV

Compound	Potency [1]	activity change, negative = inhibition [2]	Potency [3]	activity change, negative = inhibition [4]	activity, negative = inhibition [5]	Potency [6]	Potency [7]	Potency [8]	Potency [9]	Potency [10]	activity change, negative = inhibition [3]	Potency [11]	Potency [12]	activation [13]
O=C(O)c1nn(-c2ccccc2-c2n[nH]c(=O)[nH]c2=O)c(=O)[nH]c1=O	> 11.4 µM	1.66%	inactive	18.8%	6.32%	> 46 µM	> 9.22 µM	inactive	inactive	inactive	–	–	–	–
OCCN(CO)CO	> 11.4 µM	6.19%	inactive	13.5%	7.15%	> 46 µM	> 9.22 µM	inactive	inactive	inactive	–	–	–	–
NNC(=O)c1ccc[n+](CCc2ccccc2)c1	> 11.4 µM	11.3%	inactive	-4.8%	-0.167%	> 46 µM	> 9.22 µM	inactive	inactive	2 µM (active)	–	–	–	–
CC(C)NC1(C(N)=O)CCN(Cc2ccccc2)CC1	> 11.4 µM	0.245%	–	-10.3%	-5.76%	> 46 µM	> 9.22 µM	inactive	inactive	0.631 µM (active)	7.6% [at 2.29 µM]	–	–	–
c1ccc2c(c1)nnn2CN1CCOCC1	> 11.4 µM	1.95%	inactive	-0.506%	-18.4%	> 46 µM	> 9.22 µM	inactive	inactive	inactive	–	–	–	–
CCCCN1CSC(=S)N(Cc2ccccc2)C1	> 11.4 µM	3.6%	3.98 µM (active)	-0.909%	2.92%	> 46 µM	> 9.22 µM	inactive	inactive	–	–	inactive	1.26 µM (active)	–
O=C(O)[C@@H]1[C@@H](C(=O)O)[C@]23C[C@@]2(C(=O)O)[C@]2(C(=O)O)CCC3=C3CCCC312	> 11.4 µM	10.3%	2.51 µM (active)	0.691%	-2.48%	> 46 µM	> 9.22 µM	inactive	inactive	inactive	–	–	–	–
COCCn1c(=O)c(-c2cc(F)cc(F)c2)nc2cnc(Oc3ccccc3)nc21	> 11.4 µM	0.911%	5.01 µM (active)	-3.81%	0.0611%	> 9.22 µM	> 46 µM	inactive	inactive	–	–	inactive	–	20.9%
